Assay results reported in the supplement of paper PMC11732987, “Enantioselective OTUD7B fragment discovery through chemoproteomics screening and high-throughput optimisation” (Communications Chemistry, 2025).

Key:
ALG13 = target: T1, ALG13 (UniProt Q9NP73); experiment: log2 ratio of Biotin-Ahx-Ub-VS probe labelling (fragment/DMSO); higher = less target engagement (more negative = stronger competition), active = hit call of the paper (q ≤ 0.05, log2 ratio ≤ -1); settings: compound concentration: 200 uM; treatment time: 3 h
T1 sequence (whole entry): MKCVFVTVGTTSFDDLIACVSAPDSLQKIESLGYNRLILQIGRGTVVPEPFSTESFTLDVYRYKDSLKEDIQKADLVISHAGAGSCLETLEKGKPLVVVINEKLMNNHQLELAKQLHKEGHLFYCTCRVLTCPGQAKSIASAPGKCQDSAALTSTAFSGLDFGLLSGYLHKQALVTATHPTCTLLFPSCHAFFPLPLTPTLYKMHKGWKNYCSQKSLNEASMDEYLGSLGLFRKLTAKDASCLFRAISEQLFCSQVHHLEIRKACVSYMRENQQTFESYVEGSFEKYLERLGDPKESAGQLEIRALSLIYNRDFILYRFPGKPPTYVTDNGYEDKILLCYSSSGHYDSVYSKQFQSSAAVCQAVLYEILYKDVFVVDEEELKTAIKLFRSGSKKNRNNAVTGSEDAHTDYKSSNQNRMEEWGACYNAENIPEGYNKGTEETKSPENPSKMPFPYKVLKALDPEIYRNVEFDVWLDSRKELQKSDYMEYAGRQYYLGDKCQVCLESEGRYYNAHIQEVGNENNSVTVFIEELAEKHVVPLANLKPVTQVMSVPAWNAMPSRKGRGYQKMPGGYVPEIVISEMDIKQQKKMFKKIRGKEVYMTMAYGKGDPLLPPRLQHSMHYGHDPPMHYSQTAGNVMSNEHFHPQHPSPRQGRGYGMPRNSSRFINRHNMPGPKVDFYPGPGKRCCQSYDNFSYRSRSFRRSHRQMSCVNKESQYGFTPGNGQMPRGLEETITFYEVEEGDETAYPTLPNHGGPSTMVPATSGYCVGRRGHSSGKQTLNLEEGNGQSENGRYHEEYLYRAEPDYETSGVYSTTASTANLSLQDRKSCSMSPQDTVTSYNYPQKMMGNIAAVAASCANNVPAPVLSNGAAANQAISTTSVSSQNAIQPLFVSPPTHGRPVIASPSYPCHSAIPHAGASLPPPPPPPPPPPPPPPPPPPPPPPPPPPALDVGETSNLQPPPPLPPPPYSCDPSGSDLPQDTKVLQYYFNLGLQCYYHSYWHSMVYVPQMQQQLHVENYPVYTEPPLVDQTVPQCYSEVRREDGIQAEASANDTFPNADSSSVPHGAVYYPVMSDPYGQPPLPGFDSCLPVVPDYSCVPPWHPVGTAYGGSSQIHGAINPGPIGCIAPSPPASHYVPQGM
Method in brief: (§1)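 Average log2 ratios of fragment over vehicle were obtained by unpaired t-test from global-median-normalised Spectronaut label-free quantities. Proteins with ≥2 unique peptides were included. HEK293T lysate (495 µg per sample) was treated in triplicate with fragment at 200 µM or vehicle for 3 h, then with Biotin-Ahx-Ub-VS at 0.5 µM final for 1 h, and labelled DUBs were NeutrAvidin-enriched and run by diaPASEF LC-MS/MS.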

ATXN3 = ATXN3 (UniProt P54252); experiment: as above; settings: compound concentration: 200 uM; treatment time: 3 h
Method in brief: as §1

BAP1 = target: T2, BAP1 (UniProt Q92560); experiment: as above; settings: compound concentration: 200 uM; treatment time: 3 h
T2 sequence (whole entry): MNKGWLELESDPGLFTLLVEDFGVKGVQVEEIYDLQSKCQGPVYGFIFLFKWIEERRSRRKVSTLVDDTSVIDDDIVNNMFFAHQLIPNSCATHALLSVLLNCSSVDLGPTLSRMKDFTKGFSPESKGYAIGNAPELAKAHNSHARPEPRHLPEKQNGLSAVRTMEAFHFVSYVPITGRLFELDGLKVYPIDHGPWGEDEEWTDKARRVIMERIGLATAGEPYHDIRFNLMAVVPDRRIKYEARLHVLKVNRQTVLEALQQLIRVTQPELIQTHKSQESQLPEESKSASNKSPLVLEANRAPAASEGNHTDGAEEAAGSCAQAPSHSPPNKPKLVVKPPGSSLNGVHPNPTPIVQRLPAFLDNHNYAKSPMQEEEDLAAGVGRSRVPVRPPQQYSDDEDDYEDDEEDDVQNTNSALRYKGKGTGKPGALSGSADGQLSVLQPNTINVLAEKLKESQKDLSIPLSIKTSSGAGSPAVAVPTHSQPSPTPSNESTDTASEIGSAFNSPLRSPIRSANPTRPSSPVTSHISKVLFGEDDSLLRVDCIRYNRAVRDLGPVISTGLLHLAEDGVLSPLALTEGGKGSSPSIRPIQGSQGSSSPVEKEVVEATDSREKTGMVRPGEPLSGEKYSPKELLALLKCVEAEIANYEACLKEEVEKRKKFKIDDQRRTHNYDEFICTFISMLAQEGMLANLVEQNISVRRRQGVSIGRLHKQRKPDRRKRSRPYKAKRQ
Method in brief: as §1

EIF3F = EIF3F (UniProt O00303); experiment: as above; settings: compound concentration: 200 uM; treatment time: 3 h
Method in brief: as §1

EIF3H = EIF3H (UniProt O15372); experiment: as above; settings: compound concentration: 200 uM; treatment time: 3 h
Method in brief: as §1

FAM105A = target: T3, FAM105A (UniProt Q9NUU6); experiment: as above; settings: compound concentration: 200 uM; treatment time: 3 h
T3 sequence (whole entry): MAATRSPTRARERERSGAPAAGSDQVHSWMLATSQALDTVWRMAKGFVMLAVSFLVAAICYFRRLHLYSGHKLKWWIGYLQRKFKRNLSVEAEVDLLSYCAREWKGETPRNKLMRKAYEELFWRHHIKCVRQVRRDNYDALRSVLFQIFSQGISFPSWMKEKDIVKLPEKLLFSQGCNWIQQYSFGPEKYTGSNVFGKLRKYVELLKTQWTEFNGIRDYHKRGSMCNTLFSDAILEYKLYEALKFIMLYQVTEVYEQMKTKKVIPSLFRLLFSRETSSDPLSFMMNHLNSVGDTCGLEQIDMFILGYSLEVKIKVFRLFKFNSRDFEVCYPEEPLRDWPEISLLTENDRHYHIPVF
Method in brief: as §1

OTUB1 = OTUB1 (UniProt Q96FW1); experiment: as above; settings: compound concentration: 200 uM; treatment time: 3 h
Method in brief: as §1

OTUD4 = target: T4, OTUD4 (UniProt Q01804); experiment: as above; settings: compound concentration: 200 uM; treatment time: 3 h
T4 sequence (whole entry): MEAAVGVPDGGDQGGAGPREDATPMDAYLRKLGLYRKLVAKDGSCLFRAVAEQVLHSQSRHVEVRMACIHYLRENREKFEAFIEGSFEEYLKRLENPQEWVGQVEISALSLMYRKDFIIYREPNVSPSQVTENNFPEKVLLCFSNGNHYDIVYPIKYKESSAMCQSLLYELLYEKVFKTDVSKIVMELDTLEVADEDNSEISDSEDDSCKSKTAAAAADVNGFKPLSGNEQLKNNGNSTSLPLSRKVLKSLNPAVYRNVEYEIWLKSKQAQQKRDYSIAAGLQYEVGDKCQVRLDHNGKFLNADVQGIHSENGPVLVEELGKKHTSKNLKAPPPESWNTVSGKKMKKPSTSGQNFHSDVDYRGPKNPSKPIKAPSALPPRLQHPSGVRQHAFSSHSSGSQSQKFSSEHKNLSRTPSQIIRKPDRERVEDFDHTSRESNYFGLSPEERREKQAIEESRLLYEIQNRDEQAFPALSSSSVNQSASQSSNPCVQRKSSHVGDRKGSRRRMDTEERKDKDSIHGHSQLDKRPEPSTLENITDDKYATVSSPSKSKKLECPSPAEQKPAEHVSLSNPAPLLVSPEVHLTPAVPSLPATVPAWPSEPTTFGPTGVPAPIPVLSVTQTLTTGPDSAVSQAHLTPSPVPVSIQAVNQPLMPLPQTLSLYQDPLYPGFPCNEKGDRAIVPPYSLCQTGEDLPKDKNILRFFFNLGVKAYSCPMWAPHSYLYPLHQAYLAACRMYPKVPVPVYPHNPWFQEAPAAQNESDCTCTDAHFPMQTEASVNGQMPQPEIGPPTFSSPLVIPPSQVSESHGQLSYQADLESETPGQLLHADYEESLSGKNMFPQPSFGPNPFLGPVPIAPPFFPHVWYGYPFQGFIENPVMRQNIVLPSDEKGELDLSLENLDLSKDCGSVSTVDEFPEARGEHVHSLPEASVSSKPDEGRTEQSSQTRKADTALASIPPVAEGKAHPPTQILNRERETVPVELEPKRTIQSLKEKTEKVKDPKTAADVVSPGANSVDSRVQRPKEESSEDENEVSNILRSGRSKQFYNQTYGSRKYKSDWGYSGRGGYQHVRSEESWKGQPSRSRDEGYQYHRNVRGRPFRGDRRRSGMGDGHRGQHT
Method in brief: as §1

OTUD5 = target: T5, OTUD5 (UniProt Q96G74); experiment: as above; settings: compound concentration: 200 uM; treatment time: 3 h
T5 sequence (whole entry): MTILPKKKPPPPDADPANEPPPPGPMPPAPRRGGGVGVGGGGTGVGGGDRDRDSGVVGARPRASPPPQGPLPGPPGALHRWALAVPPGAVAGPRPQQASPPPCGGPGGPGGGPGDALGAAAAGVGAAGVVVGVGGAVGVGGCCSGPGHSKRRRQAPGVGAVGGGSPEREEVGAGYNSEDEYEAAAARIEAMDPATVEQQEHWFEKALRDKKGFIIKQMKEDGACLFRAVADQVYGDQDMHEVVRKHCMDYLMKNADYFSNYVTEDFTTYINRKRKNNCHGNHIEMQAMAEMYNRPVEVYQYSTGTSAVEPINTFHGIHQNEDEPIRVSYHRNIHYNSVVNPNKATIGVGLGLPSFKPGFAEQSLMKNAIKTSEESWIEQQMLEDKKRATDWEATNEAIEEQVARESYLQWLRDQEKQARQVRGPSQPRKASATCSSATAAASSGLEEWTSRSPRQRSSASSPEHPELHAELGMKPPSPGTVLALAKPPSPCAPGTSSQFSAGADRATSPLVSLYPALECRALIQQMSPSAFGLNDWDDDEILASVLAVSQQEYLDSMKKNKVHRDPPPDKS
Method in brief: as §1

USP38 = target: T6, USP38 (UniProt Q8NB14); experiment: log2 ratio of Biotin-Ahx-Ub-VS probe labelling (compound/DMSO); higher = less target engagement, active = hit call of the paper (q ≤ 0.05, log2 ratio ≤ -1); settings: treatment time: 3 h
T6 sequence (whole entry): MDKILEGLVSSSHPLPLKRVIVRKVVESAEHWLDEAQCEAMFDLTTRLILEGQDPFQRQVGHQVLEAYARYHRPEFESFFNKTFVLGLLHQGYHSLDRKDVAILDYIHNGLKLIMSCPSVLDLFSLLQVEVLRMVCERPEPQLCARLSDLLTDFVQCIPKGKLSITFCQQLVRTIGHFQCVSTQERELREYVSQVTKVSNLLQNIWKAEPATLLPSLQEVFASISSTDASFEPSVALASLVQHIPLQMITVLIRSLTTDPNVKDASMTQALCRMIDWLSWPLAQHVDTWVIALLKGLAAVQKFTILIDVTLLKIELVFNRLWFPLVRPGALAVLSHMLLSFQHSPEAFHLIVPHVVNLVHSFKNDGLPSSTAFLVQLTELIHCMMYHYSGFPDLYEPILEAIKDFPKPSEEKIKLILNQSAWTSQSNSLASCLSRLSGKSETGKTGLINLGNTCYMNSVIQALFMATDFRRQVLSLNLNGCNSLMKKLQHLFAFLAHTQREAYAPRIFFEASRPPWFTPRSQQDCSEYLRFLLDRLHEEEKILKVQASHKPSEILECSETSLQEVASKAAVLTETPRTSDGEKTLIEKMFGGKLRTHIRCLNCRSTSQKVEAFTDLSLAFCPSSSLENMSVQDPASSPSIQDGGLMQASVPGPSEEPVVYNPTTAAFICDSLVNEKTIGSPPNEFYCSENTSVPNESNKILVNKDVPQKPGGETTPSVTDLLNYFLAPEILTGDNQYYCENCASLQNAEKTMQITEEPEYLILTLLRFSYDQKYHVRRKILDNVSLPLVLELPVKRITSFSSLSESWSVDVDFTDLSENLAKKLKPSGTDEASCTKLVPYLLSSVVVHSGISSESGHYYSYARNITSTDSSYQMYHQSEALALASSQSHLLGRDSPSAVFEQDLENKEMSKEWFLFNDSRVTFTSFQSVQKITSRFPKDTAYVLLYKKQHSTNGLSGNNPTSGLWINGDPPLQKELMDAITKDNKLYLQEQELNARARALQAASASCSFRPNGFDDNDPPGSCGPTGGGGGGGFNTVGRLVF
Method in brief: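 Values are average ratios of compound to vehicle from an unpaired t-test, limited to proteins with at least two unique peptides. HEK293T lysate (495 µg per sample, in Tris/CHAPS/IGEPAL buffer with protease inhibitors) was exposed in triplicate to a concentration series of compound or to vehicle for 3 h, then to Biotin-Ahx-Ub-VS at 0.5 µM final for 1 h. Labelled deubiquitinases were enriched on NeutrAvidin, digested with LysC and trypsin, and analysed by diaPASEF LC-MS/MS. Ratios are given on a log2 scale from Spectronaut label-free protein quantities normalised to the global median.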

Measured: log2 ratio of Biotin-Ahx-Ub-VS probe labelling

OTUB1, sequence (Q96FW1 whole entry): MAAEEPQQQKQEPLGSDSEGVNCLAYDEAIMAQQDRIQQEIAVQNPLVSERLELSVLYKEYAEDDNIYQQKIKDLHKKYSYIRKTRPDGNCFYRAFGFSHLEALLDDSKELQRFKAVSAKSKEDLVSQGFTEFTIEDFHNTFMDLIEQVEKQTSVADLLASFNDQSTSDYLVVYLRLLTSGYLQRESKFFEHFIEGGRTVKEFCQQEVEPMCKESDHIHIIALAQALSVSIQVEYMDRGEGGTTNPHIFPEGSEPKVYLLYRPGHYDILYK
EIF3F, sequence (O00303 whole entry): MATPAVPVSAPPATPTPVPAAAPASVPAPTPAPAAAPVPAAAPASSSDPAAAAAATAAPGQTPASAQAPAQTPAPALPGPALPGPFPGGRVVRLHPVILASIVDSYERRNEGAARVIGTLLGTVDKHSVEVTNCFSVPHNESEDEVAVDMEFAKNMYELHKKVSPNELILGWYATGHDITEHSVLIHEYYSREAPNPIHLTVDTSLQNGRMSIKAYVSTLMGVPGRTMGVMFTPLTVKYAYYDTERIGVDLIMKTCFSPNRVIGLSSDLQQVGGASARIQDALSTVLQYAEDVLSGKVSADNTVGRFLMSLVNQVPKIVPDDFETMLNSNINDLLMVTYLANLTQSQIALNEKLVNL
EIF3H, sequence (O15372 whole entry): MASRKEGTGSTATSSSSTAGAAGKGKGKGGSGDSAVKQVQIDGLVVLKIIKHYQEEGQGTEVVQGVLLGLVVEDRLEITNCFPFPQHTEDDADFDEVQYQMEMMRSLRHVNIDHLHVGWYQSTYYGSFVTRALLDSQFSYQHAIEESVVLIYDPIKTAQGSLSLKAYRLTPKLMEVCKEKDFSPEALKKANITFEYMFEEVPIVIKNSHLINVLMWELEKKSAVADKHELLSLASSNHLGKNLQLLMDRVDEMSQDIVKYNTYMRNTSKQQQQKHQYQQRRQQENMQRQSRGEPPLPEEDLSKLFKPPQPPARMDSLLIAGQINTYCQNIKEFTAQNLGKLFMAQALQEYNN
ATXN3, sequence (P54252 whole entry): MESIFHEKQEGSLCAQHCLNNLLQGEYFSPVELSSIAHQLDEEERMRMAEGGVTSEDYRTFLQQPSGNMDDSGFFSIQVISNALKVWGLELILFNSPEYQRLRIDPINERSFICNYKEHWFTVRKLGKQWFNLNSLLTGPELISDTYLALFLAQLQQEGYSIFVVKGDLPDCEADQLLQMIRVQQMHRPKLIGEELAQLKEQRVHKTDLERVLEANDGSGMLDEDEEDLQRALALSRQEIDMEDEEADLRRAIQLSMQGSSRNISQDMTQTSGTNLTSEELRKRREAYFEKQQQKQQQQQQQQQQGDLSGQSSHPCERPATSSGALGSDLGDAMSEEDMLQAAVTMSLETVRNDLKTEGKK

Cc1cc(C(=O)NC2CCN(C(=O)CCl)CC2)no1
inactive: ALG13 0.0715 | ATXN3 -0.572 | BAP1 -0.339 | EIF3F -0.05 | EIF3H 0.0609 | FAM105A 0.133 | OTUB1 -0.0459 | OTUD4 -0.297 | OTUD5 -0.298

O=C(CCl)N[C@@H]1CCCc2ccccc21
inactive: USP38; compound concentration: 0.78uM -0.208 | USP38; compound concentration: 1.56uM -0.105 | USP38; compound concentration: 3.13uM -0.116 | USP38; compound concentration: 6.25uM -0.253 | USP38; compound concentration: 12.5uM -0.127 | USP38; compound concentration: 25uM -0.107 | USP38; compound concentration: 50uM -0.0917 | USP38; compound concentration: 100uM -0.166 | USP38; compound concentration: 200uM -0.233
